From PubChem BioAssay come the findings set out here.

Assay [1] has as its system Hepatitis C virus NS3 helicase. Kind of assay: blockers of NS3h binding to ssDNA – biochemical, fluorescence polarization, LOPAC1280 library, primary screen (AID 687035; in the data active = inhibition above about 37%). Particulars: Purified HCV NS3 helicase, Cy5-dT15 ssDNA binding fluorescence polarization; stronger effect = higher value; concentration not given here.
Assay [2] in a line: compounds altering Cy5-DNA-NS3h complex signal – biochemical, LOPAC1280, artefact control for HCV NS3 helicase inhibitor project (AID 687037; call rule not given here). As to conditions: Cy5-DNA-NS3h complex fluorescence interference counterscreen.
A short description of assay [3]: viability loss in pontine glioma line – cell-based, SU-DIPG-XIII, MIPE4.0, CellTiter-Glo, qHTS, dose response (AID 1347061; cut-off not given, nearly all actives have AC50 up to about 37 µM;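 also: cells exposed to compound for 48 hours before readout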). Particulars: CellTiter-Glo ATP luminescence.
The nature of assay [4]: compounds altering HSF1 focus formation in cells – imaging, Selleck Cancer Library (AID 1347162; in the data active = plate-normalised HSF1 focus index below about 0.46). As to conditions: human cells, HSF1 nuclear foci imaging, at 10 µM; SSMD: measured here: HSF1 foci SSMD mean; cell count: measured here: cell number; plate-normalised HSF1 focus index: stronger effect = lower value.
Assay [5] addresses NAD(+) hydrolase SARM1 (Homo sapiens) (UniProt Q6SZW1). Kind of assay: blocking NAD cleavage by SARM1 SAM-TIR – cell lysate, NAD-Glo luminescence (AID 1508614;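 active = compound whose remaining NAD level is above about 45 nM, limit read from the data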;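 also: higher remaining NAD means stronger inhibition of SARM1 NADase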). Particulars: SAM-TIR HEK293T lysate NADase, at 1 µM, stronger effect = higher value.
The nature of assay [6]: compounds altering circadian rhythm period length – cell-based, LOPAC library, luminescence reporter (AID 2774; call rule not given here;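 also: values are relative to mean of DMSO wells on each plate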). As to conditions: circadian reporter cells, at 7 µM, actives lie on both sides.
Assay [7] in a line: viability loss in pontine glioma line – cell-based, SU-DIPG-XIII, MIPE5.0, CellTiter-Glo, qHTS, dose response (AID 1347064; cut-off not given, nearly all actives have AC50 up to about 23 µM;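 as to AC50: cells exposed to compound for 48 hours before the viability read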). Particulars: CellTiter-Glo ATP luminescence.
Assay [8] is described as follows: growth inhibition, single agent or in combination, cell-based, chromothripsis tumors, cisplatin or BGB combos (AID 1671449).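 Also: cells exposed for 96 hours; 0% = vehicle DMSO and 100% = killing by high DMSO.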 Particulars: LFS_MB_P medulloblastoma cells.
Assay [9] is described as follows: growth inhibition, single agent and combos, cell-based, chromothripsis tumors, cisplatin or BGB combos (AID 1671450).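 Also: cells exposed to compound for four days; 0% = vehicle DMSO and 100% = cell killing by high DMSO.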 As to conditions: HDN33 neuroblastoma cells, stronger effect = higher value.
Assay [10] is described as follows: growth inhibition, single agents and combos, ICB984, cell-based, cisplatin or BGB combos, synergistic combos for chromothripsis tumors (AID 1671451; call rule not given here;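 also: cells exposed for 96 hours before readout; 0% = vehicle DMSO and 100% = killing by high DMSO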). Particulars: ICB984 medulloblastoma cells, drug combinations, stronger effect = higher value.
The nature of assay [11]: growth inhibition, single agents and combos, LFS_MB_1R, cell-based, cisplatin or BGB combos, synergistic combos for chromothripsis tumors (AID 1671452).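 Also: cells exposed for 96 hours before readout.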 Particulars: LFS_MB_1R medulloblastoma cells, stronger effect = higher value.
A short description of assay [12]: growth inhibition, single agents and combos, HTB85, cell-based, BGB or cisplatin IC20 combos, synergistic combos for chromothripsis tumors (AID 1671453).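 Also: cells exposed for 96 hours before readout; 0% = vehicle DMSO and 100% = high DMSO killing control.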 Particulars: HTB85 osteosarcoma cells, drug combinations, stronger effect = higher value.
The nature of assay [13]: growth inhibition, single agents and combos, CRL2098, cell-based, BGB or cisplatin IC20 combos, synergistic combos for chromothripsis tumors (AID 1671454).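 Also: cells exposed for 96 h before readout; 0% = vehicle DMSO and 100% = killing by high DMSO.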 As to conditions: CRL2098 osteosarcoma cells, drug combinations, stronger effect = higher value.
Assay [14] can be described thus: growth inhibition, single agents and combos, HD-MB03, cell-based, BGB or cisplatin IC20 combos, synergistic combos for chromothripsis tumors (AID 1671455; in the data active = inhibition above about 83%;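 also: 0% = vehicle DMSO and 100% = high DMSO as cytotoxic control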). As to conditions: HD-MB03 medulloblastoma cells, stronger effect = higher value.
Assay [15] in a line: growth inhibition, single agents and combos, UWB1.289, cell-based, BGB or cisplatin combos, synergistic combos for chromothripsis tumors (AID 1671456).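 Also: cells exposed to compound for four days; 0% = vehicle DMSO and 100% = killing by high DMSO.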 Particulars: UWB1.289 ovarian carcinoma cells, stronger effect = higher value.
The nature of assay [16]: growth inhibition, MDA-MB-436, cell-based, BGB or cisplatin combos, synergistic combos for chromothripsis tumors (AID 1671458; call rule not given here;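 also: cells exposed for 96 hours; 0% = vehicle DMSO and 100% = killing by high DMSO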). Particulars: MDA-MB-436 breast carcinoma growth inhibition, drug combinations, stronger effect = higher value.
The nature of assay [17]: BT084 cell growth, single and combined drugs, ICGC_MB145, cisplatin and BGB IC40 combos (AID 1671461).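 Also: cells exposed to drugs for 96 hours; 0% = vehicle DMSO and 100% = high DMSO full killing control.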 Particulars: BT084 medulloblastoma cells, drug combinations, stronger effect = higher value.
A short description of assay [18]: RCMB18 cell growth, single agent and combined, cisplatin and BGB IC40 combos (AID 1671462).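 Also: cells exposed to compound for four days.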 As to conditions: RCMB18 medulloblastoma cells, stronger effect = higher value.
Assay [19] can be described thus: CRL1545 cell growth, single agent and combined, cisplatin and BGB IC20 combos (AID 1671464).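 Also: cells exposed to compound for 96 hours before readout; 0% = vehicle DMSO and 100% = high DMSO killing control.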 As to conditions: CRL1545 osteosarcoma cells, stronger effect = higher value.
[20] abbreviates: measured here: combination with BGB IC40, at 0.05 µM.
Setting [21] is: measured here: with BGB IC20 combination, at 0.5 µM.
Setting [22] is: measured here: with cisplatin IC20 combination, at 0.5 µM.
[23] abbreviates: measured here: combination with cisplatin, at 0.5 µM.

Each structure is given as a SMILES string. Records with an inconclusive call do not appear. Activity calls are given as the source filed them. Rule as the data show it, unless noted: active = inhibition above about 80%; inactive = the rest.

Sequence of NAD(+) hydrolase SARM1 (Homo sapiens) (Q6SZW1 whole entry, looked up): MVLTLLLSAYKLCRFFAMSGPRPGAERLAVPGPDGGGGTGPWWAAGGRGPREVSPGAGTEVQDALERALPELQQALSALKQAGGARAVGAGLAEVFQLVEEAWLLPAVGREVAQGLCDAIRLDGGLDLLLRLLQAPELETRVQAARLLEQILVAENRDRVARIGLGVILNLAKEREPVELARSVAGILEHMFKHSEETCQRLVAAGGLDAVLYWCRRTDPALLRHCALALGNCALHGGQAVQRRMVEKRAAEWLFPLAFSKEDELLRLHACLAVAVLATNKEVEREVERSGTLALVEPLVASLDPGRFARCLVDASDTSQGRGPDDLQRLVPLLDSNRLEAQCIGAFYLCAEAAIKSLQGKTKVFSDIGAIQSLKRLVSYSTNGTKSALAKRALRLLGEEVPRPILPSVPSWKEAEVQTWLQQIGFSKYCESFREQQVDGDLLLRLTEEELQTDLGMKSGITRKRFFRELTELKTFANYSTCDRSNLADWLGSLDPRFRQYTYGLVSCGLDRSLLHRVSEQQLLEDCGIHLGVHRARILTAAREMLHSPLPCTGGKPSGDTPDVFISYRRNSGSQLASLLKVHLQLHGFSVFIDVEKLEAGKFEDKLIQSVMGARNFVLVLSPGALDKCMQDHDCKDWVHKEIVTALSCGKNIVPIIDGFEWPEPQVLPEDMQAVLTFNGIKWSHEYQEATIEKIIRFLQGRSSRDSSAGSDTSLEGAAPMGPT

As to `C[C@]12CC[C@@H]3c4ccc(O)cc4C[C@@H](CCCCCCCCCS(=O)CCCC(F)(F)C(F)(F)F)[C@H]3[C@@H]1CC[C@@H]2O` (stereo partly drawn), in assay [1], the inhibition is 0% (inactive). Besides, the fluorescence ratio (interference) in assay [2] was 0.9 (inactive). Besides, in assay [3], the result was inactive. In assay [4], the SSMD was found to be 2.09, the cell count came out at 7000 and the plate-normalised HSF1 focus index was 1.13 (inactive). The remaining NAD in assay [5] is 10 nM (inactive).

As for `CCC(C)(C)c1ccc(CC(C)CN2C[C@@H](C)O[C@@H](C)C2)cc1` (stereo partly drawn), the remaining NAD in [5] is 10 nM (inactive).

In the case of `CC1=C(C)C(=O)C(CCCCC#CCCCC#CCO)=C(C)C1=O`, the period change in assay [6] is -0.105 h (inactive). In [1], the inhibition is -2% (inactive). Moreover, the fluorescence ratio (interference) in assay [2] was 1 (inactive).

Take `O=C(O)c1c(Cl)c(Cl)c(Cl)c(Cl)c1-c1c2cc(I)c(=O)c(I)c-2oc2c(I)c(O)c(I)cc12`: the AC50 in [3] was 16.6 µM (active); in assay [7], 6.61 µM (active).

With `C[C@@H]1C[C@H]2[C@@H]3CCC4=CC(=O)C=C[C@]4(C)[C@@]3(Cl)[C@@H](O)C[C@]2(C)[C@@]1(OC(=O)c1ccco1)C(=O)CCl`, the remaining NAD in assay [5] is 10 nM (inactive).

As to `Clc1cccc(C(c2ccc3nc[nH]c3c2)n2ccnc2)c1` (stereo not drawn), in assay [7], the compound was classed as inactive.

As to `O=C(O)c1cccc(-c2noc(-c3ccccc3F)n2)c1`, the compound was classed as inactive in [3].

For the compound `CCCCC(CC)COC(=O)C(C#N)=C(c1ccccc1)c1ccccc1` (stereo not drawn), the remaining NAD in assay [5] is 10 nM (inactive).

In the case of `CCCCCCCCOc1ccccc1C(=O)Nc1ccc(C(=O)OCC[N+](C)(CC)CC)cc1`, in assay [3], the call was inactive.

As for `O=C(O)c1nc(=O)[nH]c(=O)[nH]1`, the result in [7] was inactive.

Consider `CN(c1nccc(=O)[nH]1)C1CCN(c2nc3ccccc3n2Cc2ccc(F)cc2)CC1`, for which the outcome in [3] was inactive.

With `O=C(OC1C[C@H]2CC[C@@H](C1)[N+]21CCCC1)C(O)(c1ccccc1)c1ccccc1` (stereo partly drawn), in assay [5], the remaining NAD is 10 nM (inactive).

For `COc1cc(Nc2c(C#N)cnc3cc(OCCCN4CCN(C)CC4)c(OC)cc23)c(Cl)cc1Cl`, in [4], the SSMD is -18.3, the cell count is 5030 and the plate-normalised HSF1 focus index was 0.345 (active).

Turning to `CC(C)(C)C(=O)OCOP(=O)(COCCn1cnc2c(N)ncnc21)OCOC(=O)C(C)(C)C`, the values for the AC50 in [3] and in assay [7] were 20.9 µM (active) and 18.6 µM (active), respectively.

Regarding `C#Cc1cccc(Nc2ncnc3cc(OCCOC)c(OCCOC)cc23)c1`, in [4], the SSMD was found to be 2.72, the cell count was 6730 and the plate-normalised HSF1 focus index was 1.14 (inactive).

On to `CCOC(=O)Nc1ccc(NCc2ccc(F)cc2)nc1N`, for which, in assay [6], the period change is -0.33 h (inactive). Moreover, the inhibition is -3% (inactive) in [1]; -13% (inactive) in assay [8] (at 0.5 µM, stronger effect = higher value); -4.33% in assay [8] (measured here: combination with BGB IC20, at 0.005 µM); 50.9% in [8] (measured here: combination with BGB IC40, at 0.005 µM); -18.8% in [8] (setting [20]); 4.96% in [8] (measured here: combination with cisplatin, at 0.5 µM, stronger effect = higher value). In addition, the inhibition was -32.9% in assay [8] (measured here: combination with cisplatin, at 5 µM, stronger effect = higher value); -49% in [9] (BGB combo, at 5 µM); 0.72% (inactive) in assay [9] (at 0.5 µM); -18.8% in assay [9] (cisplatin combo, at 5 µM); -18.2% in [9] (setting [21]); 17% in assay [9] (setting [22]). In addition, the inhibition in [9] (single agent, at 5 µM) was -28.3%; in assay [10] (BGB IC20 combo, at 0.005 µM), -2.86%; in assay [10] (BGB IC40 combo, at 0.005 µM), -6.26%; in assay [10] (BGB IC40 combo, at 0.05 µM), -38.3%; in assay [10] (at 0.5 µM) it was -14.8% (inactive); in [10] (cisplatin combo, at 0.05 µM) it was -45.5%. Further, the inhibition in [10] (cisplatin combo, at 0.5 µM) was -9.07%; in assay [10] (cisplatin combo, at 5 µM) it was -15.3%; in assay [10] (measured here: 5 uM single agent, at 5 µM), -2.67%; in [11] (at 0.5 µM), -9.81% (inactive); in assay [11] (setting [20]) it was -17%; in assay [11] (setting [23]), -23.8%. Moreover, the inhibition in [11] (measured here: combination with cisplatin, at 5 µM) was -29.7%; in assay [12] (at 0.5 µM), 21.2% (inactive); in assay [12] (measured here: with BGB IC20, at 0.5 µM), 57.6%; in [12] (measured here: with BGB IC20, at 5 µM), 10.9%; in [12] (measured here: with cisplatin IC20, at 0.5 µM), -16.9%; in assay [12] (measured here: with cisplatin IC20, at 5 µM) it was 0.401%. Also, the inhibition in [12] (single agent, at 5 µM) was 1.76%; in [13] (at 0.5 µM) it was -23.9% (inactive); in assay [13] (measured here: combination with BGB at IC20, at 0.5 µM) it was -12.9%; in assay [13] (measured here: combination with cisplatin at IC20, at 0.5 µM), -33.8%; in [14] (at 0.5 µM), -9% (inactive); in assay [14] (measured here: combo with BGB at IC20, at 0.5 µM), -9.72%. In addition, the inhibition in [14] (measured here: combo with cisplatin at IC20, at 0.5 µM) is -9.37%; in assay [15] (at 0.5 µM) it was 4.04% (inactive); in assay [15] (measured here: inhibition with BGB combination, at 0.05 µM) it was -16.5%; in [15] (measured here: inhibition with cisplatin combination, at 0.05 µM), -2.73%; in assay [16] (at 0.5 µM), -12.4% (inactive); in [16] (measured here: BGB combination, at 0.5 µM) it was -4.35%. Also, the inhibition in [16] (measured here: BGB combination, at 5 µM) is -17.6%; in assay [16] (measured here: cisplatin combination, at 0.5 µM), -28%; in assay [16] (measured here: cisplatin combination, at 5 µM) it was -26.4%; in [17] (at 0.5 µM), 3.08% (inactive); in [17] (cisplatin combination, at 0.5 µM), 2.67%; in assay [17] (cisplatin combination, at 5 µM), -33.2%. Moreover, the inhibition in assay [17] (measured here: BGB IC40 combination 0.05 uM, at 0.05 µM) is 71.5%; in assay [17] (single agent, at 5 µM) it was 2.9%; in [18] (at 0.5 µM), -10.8% (inactive); in assay [18] (cisplatin combo, at 5 µM), -27%; in assay [18] (measured here: BGB IC40 combination, at 0.05 µM), 4.05%; in assay [18] (setting [23]), -15.1%. Also, the inhibition in [18] (single agent, at 5 µM) is -7.25%; in assay [19] (at 0.5 µM), 5.77% (inactive); in [19] (setting [21]), -17.8%; in assay [19] (setting [22]), 16.2%; in assay [19] (single agent, at 0.05 µM), -4.81%; in [19] (single agent, at 5 µM), -34.9%. The fluorescence ratio (interference) in [2] was 1 (inactive). In addition, the call in assay [7] was inactive.

Turning to `COC(=O)C1=C(C)NC(C)=C(C(=O)OCCN2CCN(C(c3ccccc3)c3ccccc3)CC2)C1c1cccc([N+](=O)[O-])c1` (stereo not drawn), the AC50 in [7] is 8.33 µM (active). Further, the remaining NAD in assay [5] was 10 nM (inactive).

Take `CC(=O)O[C@@]12CO[C@@H]1C[C@H](O)[C@@]1(C)C(=O)[C@H](O)C3=C(C)[C@@H](OC(=O)[C@H](O)[C@@H](NC(=O)OC(C)(C)C)c4ccccc4)C[C@@](O)([C@@H](OC(=O)c4ccccc4)[C@H]21)C3(C)C`: the result in [7] was inactive. For the same compound, in assay [5], the remaining NAD is 10 nM (inactive).

Turning to `COc1cccc(N(C)C(=S)Oc2ccc3c(c2)CCCC3)n1`, in assay [3], the compound was classed as inactive.

As for `NC(=O)Cc1cccc(C(=O)c2ccccc2)c1N`, the outcome in [3] was inactive.
